# Source: PubChem BioAssay
# This excerpt belongs to a sample that is enriched for hits.
# Algae TAG accum: inducers of TAG accumulation in Chlamydomonas, primary screen, qHTS, Chlamydomonas reinhardtii. calls only at 10 µM (by protocol). AID 1159537, 2015. Nile Red fluorescence, 72 h. actives 0.84% (n = 44,000); call rule not given here;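 note: hits raise Nile Red signal meaning more stored TAG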
# Starred values were filed as active, the others as inactive; i = inactive; + = active, no number.
SMILES,Algae TAG accum
COc1cc(CN2CCN(C3CCN(Cc4ccccc4)CC3)CC2)cc(OC)c1O,i
Cc1ccc(N(Cc2ccco2)S(=O)(=O)c2ccc([N+](=O)[O-])cc2)cc1,i
CCOc1cc(CN2CCN(c3ccc(F)cc3)CC2)ccc1OC,i
C/C(=C\c1ccccc1)CN1CCOCC1,i
COc1ccc(CNC(=O)CN(C2CCCCC2)S(=O)(=O)c2ccc(C)cc2)cc1,i
O=[N+]([O-])c1ccccc1CNc1ccccc1,i
c1coc(CN2CCN(C3CCCCCC3)CC2)c1,+
COc1ccc(C(=O)Nc2sc3c(c2C(N)=O)CCCCCC3)cc1OC,i
Cc1cc([N+](=O)[O-])ccc1NCc1ccc2c(c1)OCO2,i
CCc1cc2c(=O)c(Oc3ccc(F)cc3)coc2c(CN(C)C)c1O,i
